Screening data as filed in PubChem BioAssay.
A selection: hits, their analogues and other compounds. The true share with any hit is near 14%.
HADH2 inh = HADH2 (human) dehydrogenase inhibition. Q99714. recombinant HADH2, NADH fluorescence, beta-hydroxybutyryl-CoA. Potency, µM (titrated, usually from 57.1 µM), inactives show at the highest dose activity change, negative = inhibition, most hits filed as inhibitors. 73,000 compounds, 3.4% hits. AID 886; note: potency is the fitted concentration of half-maximal effect; % is set by controls: 0 for no effect and ±100 for the full control effect; nearly all actives have a fitted effect of over 60% in size
Target sequence (Q99714 whole entry, looked up, one chain of several): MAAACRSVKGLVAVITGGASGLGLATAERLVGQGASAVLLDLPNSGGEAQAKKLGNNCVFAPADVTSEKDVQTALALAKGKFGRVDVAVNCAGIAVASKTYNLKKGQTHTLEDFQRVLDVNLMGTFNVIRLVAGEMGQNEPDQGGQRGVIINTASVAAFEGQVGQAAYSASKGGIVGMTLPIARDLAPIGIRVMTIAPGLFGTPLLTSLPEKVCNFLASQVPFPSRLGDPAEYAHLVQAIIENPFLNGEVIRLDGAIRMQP
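NADH fluorescence (ex 360/em 450 nm) read every 30 s for 4 min; activity taken as last-minus-first time point difference. Enzyme 20 nM, NAD+ 1 mM, beta-hydroxybutyryl-CoA 90 uM, pH 9.0 Tris buffer.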
AID923 = qHTS Assay for Allosteric/Competitive Inhibitors of Caspase-1: Spectroscopic Profiling in AFC Spectral Region; 75,000 compounds, 1.1% hits; Potency, µM (series often up to 57.5 µM), for the others: at the top dose fluorescence increase, most hits filed as activators; compound fluorescence, AFC spectral region (405/520 nm); note: potency is the fitted concentration of half-maximal effect; 0% is about no effect
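Compound autofluorescence profiled at 405 nm ex/520 nm em during kinetic caspase 1 run (50 nM enzyme, 5 uM Ac-WEHD-AFC, HEPES pH 7.5, 10 mM DTT). Titration up to 57 uM; baseline from regression intercept, normalized to AFC standard curve.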
HSD17B inh = blocks hydroxysteroid 17-beta dehydrogenase activity; Q99714; recombinant HSD17B10, NADH fluorescence kinetic; Potency, µM (highest dose often 57.1 µM), without a hit: at the top dose activity change, negative = inhibition, actives largely listed as inhibitors; 75,000 compounds, 7.6% hits; AID 893;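 note: the protocol describes HADH2 (HSD17B10) and not the HSD17B4 of the title; potency is the fitted concentration of half-maximal effect; % is set by controls: 0 for no effect and ±100 for the full control effect; nearly all actives have a fitted effect of over 70% in size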
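His-tagged E. coli-expressed HADH2 at 20 nM in 100 mM Tris-HCl pH 9.0 with 0.01 % Tween-20, preincubated 15 min with compound at room temperature. Reaction with 1 mM NAD+ and 90 uM beta-hydroxybutyryl coenzyme A; NADH fluorescence (360/450 nm) read kinetically over 4 min, last minus first point.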
A350 fluor = compound fluoresces in the Alexa 350 spectral region; Compound autofluorescence, 340/450 nm, Alexa 350 dye-equivalents; active compounds read high; max dye-equivalent concentration, M; 59,000 compounds, 11% hits; AID 590; in the data active = max dye-equivalent concentration above about 10 nM; inconclusive = mostly about 1.1 nM to 9.6 nM
CRE Fsk mod = CRE-bla signaling modulation under forskolin stimulation | CHO CRE-bla reporter (cAMP response element driving beta-lactamase), forskolin EC10, beta-lactamase ratio | Potency, µM (top dose mostly 38.2 µM), for inactives: at the top dose activity change, negative = inhibition, hits mostly activators | 71,000 compounds, 2.5% hits; active = well fitted activation curve with a large enough effect in the signal ratio, with a control signal flat, not every such curve was filed as active; inconclusive = small, poorly fitted or top-dose-only effect, or effect the other way, or a change in a side signal; the % refers to the signal ratio; note: potency is the fitted concentration of half-maximal effect; % of control where 0% means no effect
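The 460nm/530nm emission ratio after CCF4 loading defined %Activity, from which AC50 values were obtained. CRE-bla CHO cells received compound dilution series together with an EC10 level of NKH 477 for 3 hours at 37 degrees Celsius.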
4-MU autofl = 4-MU region autofluorescence | compound autofluorescence, 340/450 nm, 4-MU equivalents; active compounds read high | max dye-equivalent concentration, M | 59,000 compounds, 11% hits | AID 589; in the data active = max dye-equivalent concentration above about 10 nM; inconclusive = mostly about 1.1 nM to 9.6 nM
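Compounds in 100 mM Tris, pH 8.0, sat 15 min at room temperature before fluorescence was read at 340 nm excitation/450 nm emission; a per-plate six-point 4-MU standard curve converted signals to dye-equivalent concentration at each compound concentration.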
* marks the source's active call; other numbers are inactive results; i = inactive; u = inconclusive; x = no result given; [ ] = remark or other dose. Unless noted, calls come from the whole dose curve; as a rule, active = well fitted curve in the direction sought with a large enough effect; inconclusive = small, poorly fitted or top-dose-only effect, or another doubt; inactive = no such curve, though single readings can be large; an effect the other way counts as inactive or inconclusive.

SMILES	HADH2 inh	AID923	HSD17B inh	A350 fluor	CRE Fsk mod	4-MU autofl
NCCC[C@@H](CC(=O)N[C@@H]1CCNC[C@H]1C(=O)N[C@H](CC(=O)N[C@@H](CCC(=O)O)CC(=O)O)Cc1ccccc1)NC(=O)C[C@H](Cc1ccccc1)NC(=O)[C@@H]1CNCC[C@H]1N	4.1%	x	x	x	-15.6%	x
C=C(C)Cn1c(SCC#N)nc2ccccc2c1=O	-12.5%	-1.6%	u	i	10µM*	i
Cc1cc(Nc2ccc(C(C)C)cc2)n2ncnc2n1	-3.1%	-1.5%	-1.7%	x	u	x
Cc1nc(N2CCC(C)CC2)c2oc3ccccc3c2n1	-21.8%	0.4%	73.0%	i	u	i
Cc1nc(N2CCN(c3ccccc3)CC2)nc2c1C(=O)CC(c1ccccc1)C2 (stereo not given)	-9.1%	-2.3%	-5.5%	u	u	1.32e-08M*
COC(=O)[C@@]1(Cc2ccccc2)[C@H]2c3cc(C(=O)N4CCCC4)n(Cc4ccc(O)c(OC)c4)c3C[C@H]2CN1C(=O)c1ccccc1	-10.1%	-0.3%	7.0%	x	u	x
Nc1ccc2c(c1)N1CCN=C1S2	x	x	x	i	x	i
CCOC(=O)N1CCN(C(=O)c2ccc3c(=O)n(CCOC)c(=O)[nH]c3c2)CC1	u	-1.5%	25.1µM*	2.06e-08M*	-5.3%	1.99e-08M*
CCOc1ccc(OCC)c(C2C(C#N)=C(N)N(c3cccnc3)C3=C2C(=O)CC(C)(C)C3)c1 (stereo not given)	6.7%	-2.2%	-1.3%	1.23e-08M*	3.7%	1.07e-08M*
CC(C)Nc1nc(-c2ccccc2)nc(-n2ccnc2)n1	u	-0.1%	5.1%	i	22.8%	i
O=C(CSc1nc2ccccc2s1)c1sc2sc3ccccc3[n+]2c1O	3.16µM*	-5.8%[11.5 µM]	3.98µM*	i	6.6%[7.6 µM]	i
Clc1ccccc1CNCC1CCC(CNCc2ccccc2Cl)CC1 (stereo not given)	-0.8%	0.4%	-1.7%	x	-23.3%	x
CCCNC(=O)OC[C@@H]1O[C@H](CCO/N=C\[C@@H](OC)[C@H](C)/C=C\CC(=O)OC)C=C[C@@H]1Oc1ccc(OC)cc1	14.9%[11.4 µM]	1.0%[11.5 µM]	6.0%[11.4 µM]	x	x	x
c1ccc(-c2nc(NC3CC3)nc(-n3ccnc3)n2)cc1	6.4%	-1.2%	-3.0%	i	0.501µM*	i
O=C(O)c1ccc(B(O)O)cc1	-3.1%	-0.7%	4.6%	x	x	x
O=C(Cc1cccs1)NCc1ccc2c(c1)OCO2	-2.1%	2.6%	-0.4%	i	u	i
CCCn1c(-c2ccc(F)cc2)nc2c(N3CCCN(Cc4ccccc4)CC3)nc(C)nc21	-17.1%	0.7%	31.6µM*	x	1.3%	x
CC(=O)N1C2CCCCC2S[C@H]2CCCCC21 (stereo not given in full)	-13.9%	-1.6%	-10.0%	u	-10.2%	1.02e-08M*
CCN(CC)S(=O)(=O)c1ccc(NC(=O)c2cccc3c2C(=O)N(CCOC)C3)cc1	21.4%	-0.4%	u	1.17e-07M*	u	1.08e-07M*
O=C(c1cc(N2CCCCC2)nc2ccccc12)N1CCOCC1	x	x	x	6.97e-08M*	x	5.9e-08M*
COc1ccc(-c2c(C)oc3c(CN4CCN(C)CC4)c(O)ccc3c2=O)cc1	15.8µM*	0.5%	25.1µM*	x	2.5%	x
CC(=O)Nc1cccc(N)c1	0.5%	1.9%	-3.3%	x	-10.2%	x
O=C(c1ccc2c(=O)n(-c3ccccc3)c(=O)[nH]c2c1)N1CCCCC1	u	-2.2%	31.6µM*	4.96e-08M*	-5.2%	4.83e-08M*
Cc1ccc(N=Cc2cccc(O)c2O)c(C)c1	1µM*	0.3%	0.1%	x	x	x
CCCN1Cc2cccc(C(=O)Nc3cc(OC)cc(OC)c3)c2C1=O	18.3%	-3.1%	28.6%	u	6.31µM*	u
N#Cc1nc(-c2cccs2)oc1NCc1ccc2c(c1)OCO2	x	x	x	1.25e-07M*	x	1.11e-07M*
CCSc1nnc(-c2ccc(S(=O)(=O)N3CCOCC3)cc2)n1CC1CCCO1 (stereo not given)	-11.2%	1.1%	31.6µM*	i	0.2%	i
CCC(=O)Nc1ccccc1C(=O)OCC(=O)Nc1ccc(S(N)(=O)=O)cc1	-8.0%	0.8%	31.6µM*	i	-0.2%	i
